LEDGF integ inh = blockers of LEDGF/p75-dependent integrase strand transfer – biochemical, TR-FRET, high throughput, primary screen | AID 743269, 2014 | hit rate 0.64% among 370,000 | inhibition, % at 3.7 µM | HIV-1 integrase (with human LEDGF/p75) | TR-FRET IN-LEDGF/p75 DNA integration, Eu/Cy5;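 active = inhibition above the screen-wide mean plus 3 SD, cut at about 13% in these data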;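 also: signal is the Cy5 over europium emission ratio at 671 and 618 nm; 0% = plate median of compound wells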
Casp6 inh = human caspase-6 inhibitors, primary screen, biochemical, VEID-R110 fluorescence, single point, set 2; purified caspase-6, Z-VEID-R110 cleavage fluorescence; inhibition, % at 12.5 µM; hit rate 0.53% among 350,000;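 active = mean inhibition across replicates at least about 35%, with every replicate also reaching that limit, limit read from the data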;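 also: 0% = median of neutral control wells and 100% = no fluorescence left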
Target sequence (P55212 24-179 limits assumed): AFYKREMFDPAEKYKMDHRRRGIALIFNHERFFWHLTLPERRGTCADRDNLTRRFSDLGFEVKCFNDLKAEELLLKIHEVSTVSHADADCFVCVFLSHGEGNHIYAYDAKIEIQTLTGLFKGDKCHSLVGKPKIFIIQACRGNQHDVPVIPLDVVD
Target sequence (P55212 194-293 limits assumed): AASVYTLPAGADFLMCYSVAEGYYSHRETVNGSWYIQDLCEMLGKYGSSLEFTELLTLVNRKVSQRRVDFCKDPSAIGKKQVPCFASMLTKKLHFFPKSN
MBD2 DNA inh = inhibitors of MBD2 binding to methylated DNA, primary screen, biochemical, TR-FRET, DNA-binding domain, human; AID 686964, 2013; MBD2 binding to methylated oligonucleotide; Methyl-CpG-binding domain protein 2 (Homo sapiens), Q9UBB5; inhibition, % at 4.4 µM; hit rate 0.31% among 370,000; in the data active = inhibition above about 13%
Target sequence (Q9UBB5 whole entry, looked up, the tested form may be a part): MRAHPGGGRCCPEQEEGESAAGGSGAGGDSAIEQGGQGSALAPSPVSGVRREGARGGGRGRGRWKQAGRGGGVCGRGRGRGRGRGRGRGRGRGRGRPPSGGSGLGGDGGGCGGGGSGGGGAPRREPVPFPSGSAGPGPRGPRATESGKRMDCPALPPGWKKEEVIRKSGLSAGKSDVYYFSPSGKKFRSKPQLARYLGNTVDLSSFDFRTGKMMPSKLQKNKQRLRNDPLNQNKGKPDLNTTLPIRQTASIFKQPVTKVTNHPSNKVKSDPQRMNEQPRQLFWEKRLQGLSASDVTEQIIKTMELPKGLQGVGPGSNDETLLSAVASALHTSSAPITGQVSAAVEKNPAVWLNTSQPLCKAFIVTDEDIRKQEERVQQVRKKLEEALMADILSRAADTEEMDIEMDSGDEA
UHRF1 binding = UHRF1 methylated DNA binding inhibitors, primary screen, counter-screen for MBD2 inhibitor project, biochemical, TR-FRET, human UHRF1, single concentration. E3 ubiquitin-protein ligase UHRF1 (Homo sapiens), Q96T88. UHRF1 binding to methylated oligo. inhibition, % at 4.4 µM. hit rate 0.75% among 370,000; in the data active = inhibition above about 21%;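 also: UHRF1 SRA domain binding a hemimethylated CpG hairpin DNA probe; 0% = median of test compound wells and 100% = reference inhibitor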
UHRF1 ctr MBD2 = UHRF1 methylated DNA binding inhibitors, counter-screen for MBD2 inhibitor project, biochemical, TR-FRET, human UHRF1; AID 720530, 2013; shares compounds with MBD2 DNA inh; hit rate 25% among 1,000; UHRF1 binding to methylated oligonucleotide; inhibition, % at 4.4 µM; in the data active = inhibition above about 21%;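 also: UHRF1 SRA domain binding a labeled hemimethylated CpG hairpin DNA; 0% = vehicle only and 100% = reference inhibitor with vehicle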
MBD2 confirm = inhibitors of MBD2 binding to methylated DNA, confirmation, biochemical, TR-FRET, DNA-binding domain, human; inhibition, % at 4.4 µM; shares compounds with MBD2 DNA inh; AID 720531, 2013; hit rate 26% among 1,000; TR-FRET MBD2-DBD binding to methylated oligonucleotide
CASP1 counter = human caspase-1 inhibitors, dose response, selectivity assay for caspase-6 inhibitor project, biochemical, Z-YVAD-R110 fluorescence, cherry-pick, set 2; 100 tested, under 10 active; activity change, negative = inhibition, % at 35 µM; purified caspase-1, Z-YVAD-R110 cleavage fluorescence; AID 743289, 2014; shares compounds with Casp6 inh;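 active = compounds lowering fluorescence whose fitted half-maximal concentration is no more than twice their top tested dose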
IN multimer act = HIV-1 IN multimer formation enhancers, counter-screen for LEDGF/p75 integration inhibitor project, biochemical, TR-FRET; shares compounds with LEDGF integ inh; TR-FRET HIV-1 integrase multimerization; activation, % at 7.7 µM; hit rate 17% among 2,000; in the data active = activation above about 8.9%
TRFRET interf = TR-FRET optical interference artefacts, confirmation, artefact control for LEDGF/p75-dependent integration inhibitor project, biochemical, HIV-1 IN multimerization; shares compounds with LEDGF integ inh; TR-FRET optical interference counterscreen; inhibition, % at 7.7 µM; 2,000 tested, under 10 active; AID 1053135, 2014;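 active = inhibition above the mean over all tested compounds plus 3 SD, which no compound reached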;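 also: 0% = integrase with antibodies and DMSO and 100% = antibodies without integrase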
IN-LEDGF confirm = inhibitors of HIV-1 IN-LEDGF/p75 DNA integration, confirmation, biochemical, TR-FRET | TR-FRET LEDGF/p75-dependent HIV-1 integration | inhibition, % at 3.7 µM | shares compounds with LEDGF integ inh | hit rate 36% among 2,000
Starred values were filed as active, the others as inactive; . = no result given. The list is not random: actives were taken first. Their share in the collection is about 1.4%. Rule as the data show it, unless noted: active = inhibition above about 14%; inactive = the rest.

SMILES	LEDGF integ inh	Casp6 inh	MBD2 DNA inh	UHRF1 binding	CASP1 counter	others
COc1ccc(C(C)(O)c2nc(-c3ccccc3)cs2)cc1 (configuration not stated)	-4.8	1.7	-1.9	-3.0	.
CCn1c2ccccc2c2cc(NC(C)=O)ccc21	-2.7	.	0.8	0.9	.
COc1ccccc1NC(=O)COC(=O)c1ccc([N+](=O)[O-])s1	16.6*	86.9*	5.2	1.9	-0.2	IN multimer act=0.3;TRFRET interf=-1.5;IN-LEDGF confirm=44.3*
O=C(CCO)c1ccc(O)cc1	31.6*	75.3*	16.2*	28.3*	-0.4	UHRF1 ctr MBD2=55.4*;MBD2 confirm=27.6*;IN multimer act=54.3*;TRFRET interf=-273.4;IN-LEDGF confirm=71.2*
O=C(O)c1cccc(-c2ccc(/C=c3/sc4nc5ccccc5n4c3=O)o2)c1	45.5*	36.6*	33.6*	80.8*	.	UHRF1 ctr MBD2=54.2*;MBD2 confirm=19.4*;IN multimer act=10.8*;TRFRET interf=-54.4;IN-LEDGF confirm=20.2*
O=C1/C(=C/C=C/c2ccco2)SC(=S)N1c1ccc(O)cc1	75.8*	76.3*	41.5*	86.6*	.	UHRF1 ctr MBD2=19.7;MBD2 confirm=6.3;IN multimer act=18.8*;TRFRET interf=-67.0;IN-LEDGF confirm=73.3*
CCCCNC(=O)c1nc(C2CCNCC2)oc1-c1cccc(C(F)(F)F)c1	5.5	92.3*	1.0	18.9	-1.6
Cc1[nH]n(-c2ccccc2)c(=O)c1C(c1ccc(C(=O)O)cc1)c1c(C)[nH]n(-c2ccccc2)c1=O	34.4*	24.4	19.7*	19.8	.	UHRF1 ctr MBD2=11.2;MBD2 confirm=1.7;IN multimer act=5.7;TRFRET interf=-20.3;IN-LEDGF confirm=14.2*
Cc1[nH]n(-c2ccccc2)c(=O)c1C(c1cccc([N+](=O)[O-])c1O)c1c(C)[nH]n(-c2ccccc2)c1=O	25.5*	1.6	21.0*	24.2*	.	UHRF1 ctr MBD2=4.2;MBD2 confirm=0.2;IN multimer act=8.4;TRFRET interf=-40.9;IN-LEDGF confirm=0.6
C=C(C)C(=O)Oc1ccc(N=Nc2ccc(C)cc2)ccc1=O	17.7*	79.6*	37.6*	61.6*	.	UHRF1 ctr MBD2=66.5*;MBD2 confirm=43.3*;IN multimer act=31.1*;TRFRET interf=-156.9;IN-LEDGF confirm=26.1*
Cc1ccc(C(=O)OCC(=O)NCc2ccccc2)s1	3.9	-2.1	-4.8	-0.2	.
Oc1cc(NCCc2cccnc2)cc2cccnc12	18.0*	48.8*	-9.9	-12.0	4.7	IN multimer act=2.3;TRFRET interf=-11.3;IN-LEDGF confirm=20.8*
CON1C(=O)C(=O)N(OC)C2CCCCC21 (configuration not stated)	-3.7	.	7.0	0.0	.
O=C(N[C@H]1CC[C@H](CCNC(=O)C2CC2)O[C@H]1CO)c1ccncc1	.	-3.0	.	.	.
C[C@@H]1CN([C@H](C)CO)C(=O)c2cccc(NS(=O)(=O)c3cn(C)cn3)c2O[C@H]1CN(C)S(=O)(=O)c1cn(C)cn1	.	2.5	.	.	.
O=C(O)c1ccc2c(c1)C(=O)/C(=C/c1ccccc1)C2=O	9.8	7.6	-9.8	15.7	.
NS(=O)(=O)c1ccc(NC(=O)COC(=O)c2ccc([N+](=O)[O-])s2)cc1	6.9	91.8*	-8.4	1.8	4.5
CN(C)C(=O)c1cccc(-c2ccc([C@@H]3[C@@H](C#N)N(C(=O)C4CCCC4)[C@H]3CO)cc2)c1	.	-0.9	.	.	.
O=C(N[C@H]1CC[C@@H](CCNC(=O)C2CCOCC2)O[C@H]1CO)c1ccncc1	.	-2.3	.	.	.
Cc1nc(NC(=S)Nc2ccccc2)sc1C	1.5	-2.4	2.0	1.1	.
CCCC(=O)N1CCC2(CC1)CN(C(=O)COC)[C@H](CO)c1c2c2ccc(OC)cc2n1C	.	0.3	.	.	.
CCC1=NN2C(=N)/C(=C\c3ccc(SCc4ccco4)o3)C(=O)N=C2S1	50.1*	.	19.8*	56.5*	.	UHRF1 ctr MBD2=19.8;MBD2 confirm=3.9;IN multimer act=5.0;TRFRET interf=-25.2;IN-LEDGF confirm=26.8*
CC(=O)Nc1cccc(-c2nc3ccccc3o2)c1	4.5	0.5	-3.8	-4.6	.
COc1ccc(S(=O)(=O)Nc2cc(Sc3ncn[nH]3)c(O)c3ccccc23)cc1	45.1*	.	-5.5	1.2	2.7
C[C@@H]1CCCCO[C@H](CN(C)C(=O)Nc2ccc(F)cc2)[C@H](C)CN([C@H](C)CO)C(=O)c2cc(NS(C)(=O)=O)ccc2O1	.	3.6	.	.	.
SMILES	LEDGF integ inh	Casp6 inh	MBD2 DNA inh	UHRF1 binding	CASP1 counter	others
O=C(NN1C(=O)/C(=C/C=C/c2ccco2)SC1=S)c1ccncc1	82.9*	76.1*	73.6*	96.7*	.	UHRF1 ctr MBD2=89.7*;MBD2 confirm=63.0*;IN multimer act=46.5*;TRFRET interf=-165.2;IN-LEDGF confirm=82.6*
Cn1c(=O)n(C/C=C/c2ccccc2)c(=O)c2c1nc1n2CCCN1Cc1ccccc1	-2.5	.	0.8	-2.2	.
CCOc1cc(/C=C(\C(=O)O)c2ccc(S(=O)(=O)N3CCCC3)s2)ccc1OC	-1.5	1.6	3.4	0.5	.
Cc1nnc(SCc2ccccc2)[nH]c1=O	-5.5	-2.4	1.7	-2.3	.
COc1ccc([N+](=O)[O-])cc1NC(=O)CCS(=O)(=O)c1ccc(Br)cc1	-0.9	31.0	0.8	9.5	-1.6
O=C(N/N=C/c1cccc(F)c1)c1cc(-c2ccco2)nc2ccccc12	19.9*	.	23.5*	30.3*	.	UHRF1 ctr MBD2=41.8*;MBD2 confirm=36.1*;IN multimer act=21.2*;TRFRET interf=-106.8;IN-LEDGF confirm=49.1*
C/C=C/c1ccc2c(c1)O[C@H](CN(C)Cc1ccc(C(=O)O)cc1)[C@H](C)CN([C@@H](C)CO)S2(=O)=O	.	-3.1	.	.	.
O=C(O)C1Nc2c(Cl)cc(Cl)c(Cl)c2C2C=CCC12 (configuration not stated)	4.4	39.6*	1.1	4.7	20.9
COc1ccc(C(=O)OCC(=O)Nc2ncc([N+](=O)[O-])s2)cc1OC	7.8	56.9*	0.3	11.2	-1.6
COc1ccc2c(c1)C(=O)N(c1ccccc1OC)C(=O)C2	-4.2	22.0	0.1	1.9	.
COC(=O)NN=C1CCC(c2ccccc2)CC1 (configuration not stated)	-1.0	-1.1	-2.5	0.1	.

High-throughput results (PubChem)
